Compound activity: PubChem, National Center for Advancing Translational Sciences (NCATS)
D3 ag: agonists of human D3 dopamine receptor; P35462; D3R DiscoveRx beta-arrestin cells, luminescence, 90 min; max activation, %; 410,000 tested, 0.58% active; AID 652048; in the data active = max activation above about 30%
Target sequence (P35462 whole entry, looked up): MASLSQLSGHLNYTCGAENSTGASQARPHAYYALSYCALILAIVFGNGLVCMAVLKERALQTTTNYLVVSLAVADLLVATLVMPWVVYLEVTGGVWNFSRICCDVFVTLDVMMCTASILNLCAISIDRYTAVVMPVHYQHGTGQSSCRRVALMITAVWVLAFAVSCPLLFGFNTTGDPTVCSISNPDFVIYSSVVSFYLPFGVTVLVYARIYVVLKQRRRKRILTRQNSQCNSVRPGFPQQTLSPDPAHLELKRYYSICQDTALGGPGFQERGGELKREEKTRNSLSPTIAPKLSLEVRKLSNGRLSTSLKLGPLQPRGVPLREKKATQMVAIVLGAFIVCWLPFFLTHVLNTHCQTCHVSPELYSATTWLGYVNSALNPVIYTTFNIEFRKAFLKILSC
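Cells at 1500/well, incubated overnight, then treated with pinned compounds (dopamine as control) for 90 min at 37 degrees C. DiscoveRx reagent added for 30 - 60 minutes at room temperature; luminescence read.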
S2 tox: viability counter-screen for ATXN expression inhibitors; AID 651635; Potency, µM (series often up to 56.7 µM), usual class: cytotoxic; 400,000 tested, 0.49% active; S2 cells (HEK-293 line with an ATXN2-luciferase reporter) viability, CellTiter-Fluor protease fluorescence, 24 h; also: nearly all actives have a fitted effect of over 40% in size
HepG2 tox: HepG2 cytotoxicity, counter-screen for TGF-b inhibitors; HepG2 CAGA-GFP viability, ATP luminescence, 18 h; Potency, µM (doses to about 46.1 µM), hits mostly cytotoxic; 410,000 tested, 0.76% active
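CellTiter-Glo luminescence gave cytotoxicity after 18 hours at 37 degrees C. The cells were HepG2 CAGA-GFP in 1% FBS DMEM, stimulated with 500 pg/mL TGF-beta after compound addition. %Activity was normalised to no-cell wells (complete cell-killing) and DMSO (no toxicity), and curves were fitted and classified.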
TGFb SMAD3 inh: inhibitors of TGF-b signaling | HepG2 CAGA-GFP TGF-b/SMAD3 reporter, GFP fluorescence, 18 h; TGF-beta stimulated, 500 pg/mL final | Potency, µM (top dose mostly 46.1 µM), most hits filed as inhibitors | 410,000 tested, 1.2% active; also: nearly all actives have a fitted effect of over 65% in size
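HEPG2 CAGA-GFP cells (1000/well, DMEM with 1% FBS) were pre-incubated 2 h at 37 degrees C, given compound by pin tool, then stimulated with TGF-beta at 500 pg/mL final for 18 h before per-cell GFP fluorescence imaging.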
ATXN2 expr inh: ATXN2 expression inhibition | Potency, µM (doses to about 57 µM), most hits filed as inhibitors | 360,000 tested, 0.72% active | AID 1745845 | HEK-293 ATXN2-luciferase reporter, luminescence, 24 h; also: nearly all actives have a fitted effect of over 55% in size
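qHTS (up to 57 uM final) was run with 24 h compound exposure of reporter cells at 37 °C. Each well was multiplexed: SteadyGlo luminescence measured ATXN2-luciferase expression after a fluorogenic Gly-Phe-AFC viability readout (25 uM final).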
DRD3 antagonist: antagonists of human D3 dopamine receptor. D3R cells, DiscoveRx beta-arrestin luminescence, antagonist mode; hits give low values. AID 652054. max response, negative = inhibition, %. 360,000 tested, 2.5% active; in the data active = max response below about -50%; inconclusive = no clear call, values can overlap the other calls
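Cells expressing the human receptor were seeded at 1500 cells/well, incubated overnight at 37 degrees C in 5% CO2, then exposed to library compounds with dopamine controls for 90 minutes at 37 degrees C before luminescent detection.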
Numbers stand for hits. The list is not random: actives were taken first. Their share in the collection is about 4.8%. Unless noted, calls follow the shape of the dose curve; as a rule, active = well fitted curve in the direction sought with a large enough effect; inconclusive = small, poorly fitted or top-dose-only effect, or another doubt; inactive = no such curve, though single readings can be large; an effect the other way counts as inactive or inconclusive.

Screening S=C(c1ccc(Br)cc1)N1CCN(Cc2ccccc2)CC1 returned D3 ag inactive, S2 tox inactive, HepG2 tox inactive, TGFb SMAD3 inh inactive, ATXN2 expr inh inactive and DRD3 antagonist -77.6.
Screening CC1=C(C(=O)Nc2ccccc2C)C(c2cccs2)n2nc(SCc3ccccc3)nc2N1 (stereo not given) returned D3 ag inactive, S2 tox inconclusive, HepG2 tox inactive, TGFb SMAD3 inh inconclusive and ATXN2 expr inh inconclusive.
CCS(=O)(=O)NCc1c(C)ncc2c1CCN(C(=O)c1csc(-c3cccs3)n1)C2 was read as S2 tox inactive.
`CCCCN(CC)CCCNC(=O)C1CCN(c2nc3ccc(CC)cc3s2)CC1` gave D3 ag inactive and HepG2 tox inactive.
`Cc1cc(OCCN2CCCCCC2)ccc1[N+](=O)[O-]` gave D3 ag inactive, S2 tox inactive, HepG2 tox inactive, TGFb SMAD3 inh inactive, ATXN2 expr inh inactive and DRD3 antagonist -68.
COc1ccc2oc(=O)c(C(=O)N3CCN(c4ccc(C)cc4)CC3)cc2c1 was read as D3 ag inactive, S2 tox inactive, HepG2 tox inactive, TGFb SMAD3 inh inconclusive and ATXN2 expr inh inactive.
Cc1cc(C)c(C#N)c(SCC(=O)c2ccccc2)n1 was read as D3 ag inactive, HepG2 tox inactive, TGFb SMAD3 inh 10µM, ATXN2 expr inh inactive and DRD3 antagonist inactive.
Screening COc1ccc([C@H]2CC(=O)C=C(c3cc(C)ccc3OC)C2)cc1 returned D3 ag inactive, S2 tox inconclusive, HepG2 tox inactive, TGFb SMAD3 inh inactive, ATXN2 expr inh inactive and DRD3 antagonist -58.
`COc1nccnc1NS(=O)(=O)c1ccc(NC(=S)NC(=O)c2cccc(F)c2)cc1` gave D3 ag inactive, S2 tox inactive, HepG2 tox inactive, TGFb SMAD3 inh inactive, ATXN2 expr inh inactive and DRD3 antagonist -61.6.
Screening COc1ccc(CNc2nc(-c3ccco3)nn2C(=O)CC(C)C)cc1 returned D3 ag inactive, HepG2 tox inactive and TGFb SMAD3 inh inactive.
Screening COc1ccc(CNC/C=C/c2ccccc2)cc1 returned D3 ag inactive, S2 tox inactive, HepG2 tox inactive, TGFb SMAD3 inh inactive and DRD3 antagonist -80.
CCOC(=O)C(=O)Nc1ccccc1C(=O)NC(C)C was read as D3 ag 37.6, S2 tox inactive, HepG2 tox inactive, TGFb SMAD3 inh inactive, ATXN2 expr inh inactive and DRD3 antagonist inactive.
`CCOC(=O)c1sc2nc(CSc3ccccc3)nc(N3CCCN(C)CC3)c2c1C` gave D3 ag inactive, S2 tox 35µM, HepG2 tox inactive, TGFb SMAD3 inh inactive and DRD3 antagonist -62.
`Cc1ccc(C2/C(=C(\O)c3c(C)nc4ccccn34)C(=O)C(=O)N2CCN(C)C)o1` (stereo not given) gave D3 ag 43.0, S2 tox inactive, HepG2 tox inactive, TGFb SMAD3 inh inactive, ATXN2 expr inh inconclusive and DRD3 antagonist inactive.
For O=[N+]([O-])c1ccc(N/N=C/c2cn(Cc3ccc(F)cc3)c3ccccc23)nc1 the results were D3 ag inactive, S2 tox inactive, HepG2 tox inactive, TGFb SMAD3 inh inactive, ATXN2 expr inh inactive and DRD3 antagonist -54.2.
For COC(=O)c1c(-c2ccsc2)sc2ccc(-c3cc(OC)c(OC)c(OC)c3)cc12 the results were D3 ag 53, S2 tox inactive, HepG2 tox inactive, TGFb SMAD3 inh inactive, ATXN2 expr inh inactive and DRD3 antagonist inactive.
